Screening results from PubChem BioAssay.
HT1080 IDH1KD tx = kills HT-1080 cells with IDH1 knockdown; HT-1080 IDH1 knockdown viability, ATP luminescence, 48 h; Potency, µM (doses to about 46.1 µM), for inactives: top-dose activity, negative = toxicity, hits mostly cytotoxic; 360,000 tested, 2% active; AID 686971;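 also: potency is read from the fitted curve at half-maximal effect; 0% = DMSO wells and -100% = cell-free medium wells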
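% activity derives from luminescence (CellTiter-Glo), normalised to DMSO and no-cell wells. HT-1080-IDH1KD cells, 750/well, had 48 h compound exposure at 37 °C.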
DT40 TDP1 CPT = growth inhibition of DT40 Tdp1-/-;hTDP1 cells with camptothecin (screen for TDP1 inhibitors); chicken DT40 Tdp1-/-;hTDP1 cells + 20 nM CPT, ATP luminescence, 48 h; Potency, µM (titrated, usually from 46.2 µM), inactives show at the top dose activity change, negative = growth inhibition, most hits filed as inhibitors; 420,000 tested, 12% active; also: potency is read from the fitted curve at half-maximal effect; nearly all actives have a fitted effect of over 55% in size
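Chicken DT40 Tdp1-/- cells stably complemented with human TDP1 were seeded at 400 cells/well in medium containing 20 nM camptothecin, exposed to pin-transferred compounds, and grown at 37 °C for at least 48 hr. Viability was read as ATP luminescence.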
HT1080-NT tox = kills 2HG-producing HT-1080-NT fibrosarcoma cells; HT-1080-NT fibrosarcoma viability, CellTiter-Glo ATP luminescence, 48 h; Potency, µM (top dose mostly 46.1 µM), inactives show top-dose activity, negative = less viability, usual class: cytotoxic; 360,000 tested, 1.6% active; AID 686970;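 also: NT is the 2HG producing partner of a matched IDH1 knockdown line; potency is read from the fitted curve at half-maximal effect; 0% = DMSO-treated cells and -100% = media-only wells without cells; nearly all actives have a fitted effect of over 55% in size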
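Viability of the 2HG-overproducing fibrosarcoma line after 48 hours of compound exposure at 37 degrees C was determined by luminescence with CellTiter-Glo, and concentration-effect curves were then fitted and categorized.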
TDP1 cell noCPT = qHTS for Inhibitors of human tyrosyl-DNA phosphodiesterase 1 (TDP1): qHTS in cells in absence of CPT; DT40 Tdp1-/- hTDP1 cells, no CPT, ATP luminescence, 48 h; Potency, µM (highest dose often 46.2 µM), for inactives: at the highest dose activity change, negative = growth inhibition, most hits filed as inhibitors; 420,000 tested, 15% active; also: potency is read from the fitted curve at half-maximal effect; nearly all actives have a fitted effect of over 55% in size
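Growth kinetics read by CellTiter-Glo luminescence after ≥48 hr at 37 °C. Cells: DT40 Tdp1-/- stably carrying human TDP1, 400 per well, compound exposure in the absence of CPT (DMSO vehicle).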
IL-1B inflam inh = inhibitors of inflammasome signaling (IL-1 beta secretion); AID 743279; THP-1 LPS/ATP IL-1B secretion, AlphaLISA, 16 h; active compounds read low; 360,000 tested, 4.7% active; activity change, % at 57.5 µM; in the data active = activity change below about -50%; inconclusive = mostly about -30% to -49%
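THP-1 cells pretreated 1 hr with compounds (up to 57.5 uM final), then stimulated with LPS (250 ng/mL final) plus ATP (1.25 mM final); secreted IL-1B measured by AlphaLISA after 16 hr, decreased signal indicating inhibition.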
ELG1 repair inh = blocks ELG1-dependent DNA repair in HEK293T cells; 330,000 tested, 2.3% active; Potency, µM (doses to about 46.1 µM), inactives show at the highest dose activity change, negative = inhibition, hits mostly inhibitors; HEK293T ELG1-luciferase reporter, luminescence, 16 h; DNA damage induced by 5-fluorouridine; also: potency is read from the fitted curve at half-maximal effect; nearly all actives have a fitted effect of over 55% in size
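HEK293T cells expressing luciferase-tagged ELG1 (2,000/well) received 5-Fluorouridine plus compound or DMSO for 16 hr at 37 °C. Luciferase was read by ONE-Glo luminescence after 30 min at room temperature.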
* = called active by the depositor; [ ] = remark or other dose. This is a sample that favours compounds with a hit; in the whole collection about 19% have one here. Unless noted, calls follow the shape of the dose curve; as a rule, active = well fitted curve in the direction sought with a large enough effect; inconclusive = small, poorly fitted or top-dose-only effect, or another doubt; inactive = no such curve, though single readings can be large; an effect the other way counts as inactive or inconclusive. Unless noted, % is scaled to controls: 0 for no effect and ±100 for the full control effect.

Screening c1ccc(-c2nnsc2-c2ccccc2)cc1 returned HT1080 IDH1KD tx 1.0%, DT40 TDP1 CPT -2.7%, HT1080-NT tox 7.1%, TDP1 cell noCPT 20.2%, IL-1B inflam inh 6.4 and ELG1 repair inh -1.8%.
O=C(CCN1C(=O)/C(=C\c2ccccc2)SC1=S)Nc1ccc(C(=O)O)cc1 was read as HT1080 IDH1KD tx 4.3%, DT40 TDP1 CPT 7.3%, HT1080-NT tox -24.0%, TDP1 cell noCPT -2.3%, IL-1B inflam inh 29.9 and ELG1 repair inh 9.0%.
`O=C(NCCNC(=O)c1ccc(-c2cccc(Cl)c2)o1)c1cnccn1` gave HT1080 IDH1KD tx 0.2%, DT40 TDP1 CPT inconclusive, HT1080-NT tox -7.5%, TDP1 cell noCPT inconclusive and IL-1B inflam inh -11.9.
For COc1cccc(OC)c1C(=O)Nc1ccccc1C(=O)N1CCCCCC1 the results were HT1080 IDH1KD tx 10.1%, DT40 TDP1 CPT -3.2%, HT1080-NT tox -7.4%, TDP1 cell noCPT -0.6%, IL-1B inflam inh 1.0 and ELG1 repair inh -8.6%.
`CCc1c(C)nc2cc(-c3ccc(Cl)cc3)[nH]n2c1=O` gave HT1080 IDH1KD tx -4.2%, DT40 TDP1 CPT 3.66µM*, HT1080-NT tox -13.2%, TDP1 cell noCPT 2.31µM*, IL-1B inflam inh 4.0 and ELG1 repair inh inconclusive.
Cc1ccc(-c2nc3ccccc3s2)cc1NC(=S)NC(=O)/C=C/c1ccco1 was read as HT1080 IDH1KD tx inconclusive, DT40 TDP1 CPT inconclusive, HT1080-NT tox inconclusive, TDP1 cell noCPT 13µM*, IL-1B inflam inh 9.3 and ELG1 repair inh 0.5%.
Screening Cc1ccc(C(=O)Nc2sc(C)c(C)c2C(=O)c2ccccc2)cc1 returned HT1080 IDH1KD tx 10.2%, DT40 TDP1 CPT 16.4µM*, HT1080-NT tox 1.4%, TDP1 cell noCPT inconclusive, IL-1B inflam inh inconclusive and ELG1 repair inh -18.3%.
Nc1[nH]c(C(=O)c2ccccc2)c(-c2ccncc2)c1C(=O)NCCc1c[nH]c2ccccc12 was read as HT1080 IDH1KD tx 0.0%, DT40 TDP1 CPT inconclusive, HT1080-NT tox -0.1%, TDP1 cell noCPT inconclusive and IL-1B inflam inh 0.0.
For Cc1cc2nc(-c3ccccc3)c(Cc3cccc(Cl)c3)n2c(C)c1Br the results were HT1080 IDH1KD tx -8.9%, DT40 TDP1 CPT inconclusive, HT1080-NT tox 0.5%, TDP1 cell noCPT 25.9µM* and IL-1B inflam inh 23.9.
`CC1=C(C(=O)OC2CCCC2)C(c2ccccc2Cl)CC(=O)N1` (centres undefined) gave DT40 TDP1 CPT 16.4µM* and TDP1 cell noCPT 13µM*.
Screening O=C(CCCCC(=O)OCC1CCCO1)OCC1CCCO1 (centres undefined) returned HT1080 IDH1KD tx 20.6%, DT40 TDP1 CPT -25.1%, HT1080-NT tox 18.9%, TDP1 cell noCPT -7.4% and IL-1B inflam inh 5.2.
For CCO[C@H]1OC(C(=O)NCc2nc3ccccc3[nH]2)=C[C@@H](c2ccccc2)[C@@H]1CCCO the results were HT1080 IDH1KD tx 7.1%, DT40 TDP1 CPT inconclusive, HT1080-NT tox -2.3%, TDP1 cell noCPT inconclusive, IL-1B inflam inh -8.0 and ELG1 repair inh -8.0%.
For CCOC(=O)c1nnc(-c2ccc(C)cc2)nc1Oc1ccc(Cl)cc1Cl the results were HT1080 IDH1KD tx -17.9%, DT40 TDP1 CPT inconclusive, HT1080-NT tox -27.8%, TDP1 cell noCPT 16.4µM*, IL-1B inflam inh -28.0 and ELG1 repair inh 25.8%.
For CCc1nc(CN(C)C(=O)C2CCC(=O)N(CCc3cccc(F)c3)C2)no1 (centres undefined) the results were HT1080 IDH1KD tx 8.0%, DT40 TDP1 CPT 2.4%, HT1080-NT tox 3.6%, TDP1 cell noCPT 3.3%, IL-1B inflam inh inactive and ELG1 repair inh inconclusive.
`CCOc1ccc(CCN2C(=S)N([C@@H](Cc3ccc(O)cc3)CN3CCC[C@@H]3CN3C(=S)NC[C@@H]3CC(C)C)C[C@@H]2Cc2ccc(O)cc2)cc1` gave HT1080 IDH1KD tx 20.6µM*, DT40 TDP1 CPT 5.17µM*, HT1080-NT tox 16.4µM*, TDP1 cell noCPT 3.66µM* and IL-1B inflam inh 0.0.
Screening O=C(NNc1nc(N2CCOCC2)nc(N2CCOCC2)n1)Nc1ccc(Cl)cc1 returned ELG1 repair inh 1.5%.
For Cc1ccc(NS(=O)(=O)c2ccc3c(c2)NC(=O)C(C)C(=O)N3)cc1C (centres undefined) the results were HT1080 IDH1KD tx -20.1%, DT40 TDP1 CPT inconclusive, HT1080-NT tox -29.5%, TDP1 cell noCPT 18.4µM*, IL-1B inflam inh 13.5 and ELG1 repair inh -1.2%.
For COc1ccc(CNC(=O)c2nc(Cn3nc(C)c(Br)c3C)no2)cc1OC the results were DT40 TDP1 CPT -28.6% and TDP1 cell noCPT inconclusive.
COc1ccccc1/C=C/C1(C(=O)NC2CCCC2)CC(=O)N1c1ccccc1 (centres undefined) was read as HT1080 IDH1KD tx inconclusive, DT40 TDP1 CPT 6.51µM*, HT1080-NT tox 16.4µM*, TDP1 cell noCPT 7.31µM*, IL-1B inflam inh 97.4 and ELG1 repair inh -25.4%.
Screening CCOc1ccc(CN(C)C(=O)CCN2C(=O)c3ccccc3C2=O)cc1OC returned HT1080 IDH1KD tx 1.0%, DT40 TDP1 CPT 10.4%, HT1080-NT tox 12.6%, TDP1 cell noCPT -5.8%, IL-1B inflam inh 8.7 and ELG1 repair inh 7.3%.
For C/C(=C\c1ccco1)C1C(C#N)=C(N)Oc2n[nH]c(-c3ccc(C)cc3)c21 (centres undefined) the results were HT1080 IDH1KD tx inconclusive, DT40 TDP1 CPT 16.4µM*, HT1080-NT tox inconclusive, TDP1 cell noCPT inconclusive, IL-1B inflam inh -5.4 and ELG1 repair inh -13.7%.
Screening O=C(CCNC(=O)c1ccco1)Nc1cccc(C(F)(F)F)c1 returned HT1080 IDH1KD tx 24.3%, DT40 TDP1 CPT -3.2%, HT1080-NT tox 24.0%, TDP1 cell noCPT -8.1%, IL-1B inflam inh -3.6 and ELG1 repair inh -1.8%.
`Cc1cccc(C)c1OCc1cc(C(=O)N2CCC(c3ccncc3)CC2)no1` gave HT1080 IDH1KD tx -18.7%, DT40 TDP1 CPT 9.2µM*, HT1080-NT tox inconclusive, TDP1 cell noCPT 5.17µM*, IL-1B inflam inh -67.8* and ELG1 repair inh inconclusive.
CCC1=Nc2cc(C(=O)NCCCOC)ccc2Sc2ccc(Br)cc21 was read as DT40 TDP1 CPT 1.3µM* and TDP1 cell noCPT 1.3µM*.
Cc1nc(N2CCCC2)c2c(C(=O)Nc3cccc(Cl)c3)c(C)oc2n1 was read as DT40 TDP1 CPT -22.6% and TDP1 cell noCPT -23.4%.
O=C(CSc1ccncc1)Nc1ccc2ccccc2c1 was read as HT1080 IDH1KD tx -6.5%, DT40 TDP1 CPT -0.7%, HT1080-NT tox 0.6%, TDP1 cell noCPT -21.3%, IL-1B inflam inh -9.4 and ELG1 repair inh 1.3%.
